USP28 inh – inhibitors of human USP28 deubiquitinase | Ubiquitin carboxyl-terminal hydrolase 28 (Homo sapiens), Q96RU2 | purified USP28, Ub-rhodamine cleavage fluorescence, 30 min | inhibition, % at 25 µM | 3% of 47,000 active
USP17 inh – inhibitors of human USP17 deubiquitinase | Ubiquitin carboxyl-terminal hydrolase 17-like protein 5 (Homo sapiens), A8MUK1 | purified USP17, Ub-rhodamine cleavage fluorescence, 3 h | inhibition, % at 50 µM | 6.5% of 47,000 active | AID 1645855, 2021
USP30 inh – inhibitors of human USP30 deubiquitinase | AID 1645860, 2021 | 5.3% of 47,000 active | purified USP30, Ub-rhodamine cleavage fluorescence | inhibition, % at 25 µM | Ubiquitin carboxyl-terminal hydrolase 30 (Homo sapiens), Q70CQ3
Target sequence (Q70CQ3 whole entry, looked up): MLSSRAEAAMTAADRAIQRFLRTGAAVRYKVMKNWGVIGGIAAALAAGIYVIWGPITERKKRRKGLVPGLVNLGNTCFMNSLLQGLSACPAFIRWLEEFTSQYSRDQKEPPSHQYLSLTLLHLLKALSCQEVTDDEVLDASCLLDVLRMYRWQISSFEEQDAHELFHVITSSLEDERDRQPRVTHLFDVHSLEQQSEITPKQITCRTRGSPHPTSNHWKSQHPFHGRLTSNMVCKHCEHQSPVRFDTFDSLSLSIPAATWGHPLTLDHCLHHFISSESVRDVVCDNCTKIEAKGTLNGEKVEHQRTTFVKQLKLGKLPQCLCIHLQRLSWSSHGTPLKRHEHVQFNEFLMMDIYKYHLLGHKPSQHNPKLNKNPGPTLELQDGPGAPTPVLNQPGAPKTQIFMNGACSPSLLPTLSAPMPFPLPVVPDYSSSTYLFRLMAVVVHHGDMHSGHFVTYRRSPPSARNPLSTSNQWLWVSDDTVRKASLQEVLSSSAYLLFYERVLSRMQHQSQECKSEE
OTUD3 block – inhibitors of human OTUD3 deubiquitinase. purified OTUD3, Ub-rhodamine fluorescence, 2 h. inhibition, % at 25 µM. 0.7% of 47,000 active. AID 1645858, 2021
Numbers stand for hits. Rows were chosen to be rich in hits. Some 12% of all compounds tested hit in one or more screens of this group. Cut-off read from the data, not from the text of the source: active = inhibition above about 30%; inactive = the rest.

CC(=O)c1ccc(NC(=O)C23CC4CC(C2)CC(n2nnc(C)n2)(C4)C3)cc1 was read as USP28 inh inactive, USP17 inh inactive, USP30 inh inactive and OTUD3 block inactive.
`COc1ccc(CNC(=O)Cn2cnc3c(c(C)c(C)n3-c3ccccc3)c2=O)cc1` gave USP28 inh inactive, USP17 inh inactive, USP30 inh 36 and OTUD3 block inactive.
Screening Clc1cccc(-c2cn[nH]c2C2CCCN2)c1 (stereo not drawn) returned USP28 inh inactive, USP17 inh inactive, USP30 inh 33.5 and OTUD3 block inactive.
Screening CCCCOc1cccc(C(=O)Nc2nc3ccc(S(C)(=O)=O)cc3s2)c1 returned USP28 inh inactive, USP17 inh inactive, USP30 inh 36 and OTUD3 block inactive.
For O=C(C1CCCCC1)N1CCC2(CC1)NC(=O)N(CCc1ccccc1)C2=O the results were USP28 inh inactive, USP17 inh inactive, USP30 inh inactive and OTUD3 block inactive.
Screening O=S(=O)(Nc1ccc(N2CCCCC2)cc1)c1cccc(F)c1 returned USP28 inh inactive, USP17 inh inactive, USP30 inh inactive and OTUD3 block inactive.
COc1ccc(OC)c(NC(=O)CNC(c2ccccc2)c2ccccc2)c1 was read as USP28 inh inactive, USP17 inh inactive, USP30 inh 33 and OTUD3 block inactive.
For Cc1cccc(NC(=O)Cn2cnc(-c3noc(-c4ccccc4)n3)c2)c1C the results were USP28 inh 39, USP17 inh inactive, USP30 inh 44 and OTUD3 block 37.
For Cc1ccccc1CC(=O)NCC(=O)Nc1nc2ccccc2[nH]1 the results were USP28 inh inactive, USP17 inh 44, USP30 inh 32 and OTUD3 block inactive.
For COc1ccccc1CNC(=O)CN1CC(C)Sc2ccccc21 (stereo not drawn) the results were USP28 inh inactive, USP17 inh inactive, USP30 inh inactive and OTUD3 block inactive.
`O=C(Nc1ccc(Cl)cc1)c1noc2c1CCCC2` gave USP28 inh inactive, USP17 inh inactive, USP30 inh 35 and OTUD3 block inactive.
Screening COc1ccccc1OC(C)C(=O)Nc1ccc2c(c1)NC(=O)CO2 (stereo not drawn) returned USP28 inh inactive, USP17 inh inactive, USP30 inh inactive and OTUD3 block inactive.
For CCN1CCCC1CN(Cc1cc2cc(OC)ccc2[nH]c1=O)C(=O)NCc1ccccc1 (stereo not drawn) the results were USP28 inh inactive, USP17 inh 53, USP30 inh inactive and OTUD3 block inactive.
Screening COc1cc(C(Nc2ccc(S(=O)(=O)N3CCCC(C)C3)cc2)C(=O)NCC2CCCO2)cc(OC)c1OC (stereo not drawn) returned USP28 inh inactive, USP17 inh inactive, USP30 inh inactive and OTUD3 block inactive.
`COc1ccc(Cn2nccc2NC(=O)C(C)Oc2ccc(C)c(C)c2)cc1` (stereo not drawn) gave USP17 inh 63 and OTUD3 block inactive.
`Cc1ccc(NC(=O)Cn2c(C)ccc(NC(=O)Nc3cccc(C)c3)c2=O)cc1` gave USP28 inh inactive, USP17 inh inactive, USP30 inh inactive and OTUD3 block inactive.
For O=C1C(NS(=O)(=O)Cc2cccc(F)c2)CCN1c1ccc(F)cc1 (stereo not drawn) the results were USP28 inh inactive, USP17 inh 43, USP30 inh inactive and OTUD3 block inactive.
Cc1cc(C)c(C(=O)N2CCCC(C(=O)NC3CCCCC3)C2)[nH]1 (stereo not drawn) was read as USP28 inh inactive, USP17 inh inactive, USP30 inh inactive and OTUD3 block inactive.
`Cc1ccc(-c2nnc(N3CCC(C(=O)N4CCC(C)CC4)CC3)o2)cc1` gave USP28 inh inactive, USP17 inh inactive, USP30 inh inactive and OTUD3 block inactive.
CCC(=O)Nc1ccc(-c2nc(Cn3cc(C)cn3)c(C)o2)cc1 was read as USP28 inh 55.1, USP17 inh inactive, USP30 inh inactive and OTUD3 block inactive.
Screening COc1ccc(NC(=O)CCCC(=O)c2ccccc2)c(OC)c1 returned USP28 inh inactive, USP17 inh inactive, USP30 inh inactive and OTUD3 block inactive.
`O=C(CCc1nnc2n(CCc3ccccc3)c(=O)c3ccccc3n12)NCCN1CCOCC1` gave USP28 inh inactive, USP17 inh inactive, USP30 inh inactive and OTUD3 block inactive.
Cc1noc(-c2cc(=O)n(CC(=O)Nc3ccccc3C)c3ccccc23)n1 was read as USP28 inh inactive, USP17 inh 45, USP30 inh inactive and OTUD3 block inactive.
For O=C(c1nc2c(s1)CCNCC2)N1CCOCC1 the results were USP28 inh inactive, USP17 inh inactive, USP30 inh inactive and OTUD3 block inactive.
O=C(Cn1cc(SCc2ccccc2Cl)c2ccccc21)N1CCCC1 was read as USP28 inh inactive, USP17 inh 32, USP30 inh inactive and OTUD3 block inactive.
Fc1ccc(-c2cnc(N3CCN(c4ccccn4)CC3)nc2)cc1 was read as USP28 inh inactive, USP17 inh inactive, USP30 inh 30.7 and OTUD3 block inactive.
Cc1nc2c(-c3ccncc3)nsc2c(=O)n1CC(=O)Nc1ccccc1F was read as USP28 inh inactive, USP17 inh 45.6, USP30 inh inactive and OTUD3 block inactive.
`Cc1ccc(Cl)cc1NC(=O)CSc1nc2cn(C)nc2c(=O)n1CC1CC1` gave USP28 inh inactive, USP17 inh 68, USP30 inh 54 and OTUD3 block 38.
For CCCc1c(C(=O)NC2CCCCC2)cnn1-c1ccc(Cl)cc1 the results were USP28 inh inactive, USP17 inh 36, USP30 inh inactive and OTUD3 block inactive.
For Cn1ccc2c(cc(C(=O)NC3CCN(Cc4ccccc4)CC3)n2C)c1=O the results were USP28 inh 32, USP17 inh inactive, USP30 inh inactive and OTUD3 block inactive.
For CC1=C(c2ccc(F)cc2)S(=O)(=O)N=C1Nc1cc(C)cc(C)c1 the results were USP28 inh inactive, USP17 inh inactive, USP30 inh inactive and OTUD3 block inactive.
Screening Cc1cc2cc(CNC(=O)c3ccccc3[N+](=O)[O-])ccc2[nH]1 returned USP28 inh inactive, USP17 inh 39.0, USP30 inh inactive and OTUD3 block inactive.
For COc1ccc(-c2nc3c4c(ncn3n2)Oc2c(c(C)nn2-c2ccccc2)C4c2ccc(OC)c(OC)c2)cc1 (stereo not drawn) the results were USP28 inh inactive, USP17 inh inactive, USP30 inh inactive and OTUD3 block inactive.
For Cc1ccc2c(c1)N(S(C)(=O)=O)CCC(C(=O)NC(C)c1ccccc1)O2 (stereo not drawn) the results were USP28 inh inactive, USP17 inh inactive, USP30 inh inactive and OTUD3 block inactive.
`COc1cccc(CNC(=O)CCc2nc3sc4c(c3c(=O)[nH]2)CCCCC4)c1` gave USP28 inh inactive, USP17 inh inactive, USP30 inh inactive and OTUD3 block inactive.
Screening CC(=O)c1cccc(NS(=O)(=O)c2ccc(-c3cc(C)no3)s2)c1 returned USP28 inh inactive, USP17 inh inactive, USP30 inh inactive and OTUD3 block inactive.

Compound activity as filed in PubChem BioAssay.
